Compound activity (PubChem)
In the library only some 1.3% were active in any assay of this set; here they are far more common.
Giardia kill = Small Molecules that selectively kill Giardia lamblia: qHTS. Giardia lamblia trophozoite viability. activity change, % at 7.66 µM, hits read low. 340,000 compounds, 0.15% hits; in the data active means activity change below about -80%; inconclusive means between about -30% and that limit;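 further: parasites exposed to compound for two days anaerobically before the ATP read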
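Each well holds 100 Giardia trophozoites and compound. After two days (48 hrs) at 37 deg C in anaerobic conditions, ATP is quantified by luminescence.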
PINK1 expr mod = A Quantitative High throughput Screen to Identify Chemical Modulators of PINK1 Expression. 410,000 compounds, 0.2% hits. AID 624263, 2012. Potency, µM (titrated, usually from 76.6 µM), usual class: activators. PINK1 immunofluorescence, high-content cytometry, 24 h; active means well fitted activation curve with a large enough effect; inconclusive means small, poorly fitted or top-dose-only effect; cell line not stated here; further: nearly all actives have a fitted effect of over 65% in size
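Compound titrations (5 concentrations, 24 h) on a stable cell line; DMSO and CCCP controls. Endpoint: fixed-cell PINK1 immunofluorescence with mitochondrial, cell and nuclear markers, scanned by microplate cytometer.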
PTHR1 agonist = qHTS for PTHR1 Agonists: Primary Screen | 410,000 compounds, 0.075% hits | HEK293 GP2 PTHR1 cells, GloSensor cAMP luminescence, 1 h | Potency, µM (series often up to 115 µM), actives largely listed as activators | Parathyroid hormone/parathyroid hormone-related peptide receptor (Homo sapiens), Q03431; further: nearly all actives have a fitted effect of over 55% in size
Target sequence (Q03431 whole entry, looked up): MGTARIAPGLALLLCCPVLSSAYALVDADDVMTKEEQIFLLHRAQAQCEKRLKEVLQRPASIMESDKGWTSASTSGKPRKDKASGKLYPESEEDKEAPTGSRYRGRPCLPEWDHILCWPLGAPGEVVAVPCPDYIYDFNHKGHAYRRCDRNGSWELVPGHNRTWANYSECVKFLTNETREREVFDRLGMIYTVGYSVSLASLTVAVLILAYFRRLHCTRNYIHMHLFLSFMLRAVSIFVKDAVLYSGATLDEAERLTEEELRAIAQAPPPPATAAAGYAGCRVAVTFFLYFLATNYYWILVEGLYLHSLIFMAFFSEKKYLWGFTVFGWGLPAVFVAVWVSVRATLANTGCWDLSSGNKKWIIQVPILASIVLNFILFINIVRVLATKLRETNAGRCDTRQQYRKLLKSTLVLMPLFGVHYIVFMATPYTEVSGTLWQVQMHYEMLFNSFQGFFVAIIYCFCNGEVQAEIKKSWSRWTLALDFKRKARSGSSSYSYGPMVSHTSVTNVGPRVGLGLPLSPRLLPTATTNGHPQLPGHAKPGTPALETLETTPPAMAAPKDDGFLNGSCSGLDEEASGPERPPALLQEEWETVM
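HEK-293-derived GP2 cells expressing PTHR1 and a GloSensor cAMP reporter, 3,000/well, plated overnight, given luciferin plus IBMX (each 0.5 mM as added) for 1 h at 37 °C, then compound for 1 h at 37 °C. Luminescence was read after 15 min at room temperature.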
ERG-DNA inh = qHTS for Small Molecule Inhibitors of the ERG Ets/DNA interaction | Transcriptional regulator ERG (Homo sapiens), P11308 | fluorescence polarization, His-ERG Ets domain / labelled DNA | Potency, µM (series often up to 76.9 µM), most hits filed as inhibitors | 370,000 compounds, 0.028% hits | AID 624246, 2012; active means well fitted inhibition curve with a large enough effect in the polarisation, with a control signal flat; inconclusive means small, poorly fitted or top-dose-only effect, or effect the other way, or a change in a side signal; inactive means no such curve, though single readings can be large or run the other way; the % refers to the polarisation;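 further: polarization taken with two DNA probes labelled with fluorescein and Texas red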
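His-tagged ERG Ets domain (1 uM in the protein solution; 300mM KCl, 50mM Tris-HCl, 1mM EDTA, 1mM DTT, pH 7.5) received compound, then a probe mix of 5 nM fluorescein-DNA and 100nM Texas-615-DNA. Fluorescence polarization was read for both dyes.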
ALOX12 inh = Primary qHTS assay for inhibitors of human arachidonate 12S-lipoxygenase (ALOX12): Round 2; purified 12hLO, xylenol orange hydroperoxide absorbance; AID 1671190, 2021; Potency, µM (highest dose often 108 µM), usual class: inhibitors; 580,000 compounds, 1.1% hits; Polyunsaturated fatty acid lipoxygenase ALOX12 (Homo sapiens), P18054
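Purified human 12hLO at 150 nM in 25 mM Hepes, 0.01% Triton X-100, pH 7.0, preincubated 15 min at room temperature with compound. Reaction started with 40 uM arachidonic acid, 30 min at room temperature. Hydroperoxide measured by Fe-xylenol orange, 573/405 nm absorbance ratio.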
miR-21 act = qHTS Assay for Modulators of miRNAs and/orActivators of miR-21. HeLa miR-21 FLuc reporter, luciferase, 48 h. Potency, µM (series often up to 38.3 µM), actives largely listed as activators. 340,000 tested, under 10 active;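 further: miR-21 action dims this reporter so a rising signal means less miR-21 action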
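Luminescence from a firefly luciferase reporter carrying a miR-21 binding site downstream, stably expressed under a CMV promoter in HeLa cells that make miR-21 endogenously, reports miRNA modulation after 48 h compound exposure up to approximately 40uM final.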
Numbers stand for hits; 0 = inactive; ? = inconclusive; - = no result shown; ! = not confirmed by another sample. Unless noted, the call rests on the fitted dose curve; in most records, active means well fitted curve in the direction sought with a large enough effect; inconclusive means small, poorly fitted or top-dose-only effect, or another doubt; inactive means no such curve, though single readings can be large; an effect the other way counts as inactive or inconclusive.

SMILES	Giardia kill	PINK1 expr mod	PTHR1 agonist	ERG-DNA inh	ALOX12 inh	miR-21 act
CNc1ccc(Br)cc(C(=O)/C=C/c2cc(OC)ccc2OC)c1=O	0	0	0	0	?	0
CN1C(=O)C(=O)/C(=C(/O)c2ccc(Br)cc2)C1c1ccc(F)cc1 (stereo not given)	0	0	0	0	25µM	0
CCC(=O)OC1(C)C(=O)C=C2C=C(c3ccc(C#N)cc3)OC=C2C1=O (stereo not given)	0	0	0	0	5.6µM	-
CC(=O)Nc1ccc(NC(=O)CCSC2CCc3ccccc3NC2=O)cc1 (stereo not given)	-	-	-	-	0	-
O=C(Nc1cnc(N2CCC(N3CCCCC3)CC2)c(C(=O)O)c1)c1ccc(Br)cc1	-	0	0	0	40µM	0
O=C(OCCCc1cc2ccccc2c(=O)o1)c1ccc(C(F)(F)F)cc1	0	0	0	0	0	-
COc1ccc(C2=NNC(=O)C2(C)Br)cc1 (stereo not given)	0	0	0	-	45µM	-
O=C(C1=C[C@@H](C2CC2)C[C@@H](OCc2ccc(CO)cc2)O1)N1CCOCC1	0	0	0	0	0	0
Cc1cc(C(=O)CSc2ncnc3ccccc23)c(C)n1C1CC1	0	?	0	0	16µM!	-
CCN1/C(=C2/SC(=S)N(NC(C)=O)C2=O)Sc2ccccc21	0	22µM	0	0	0	0
Cc1cc2c(cc(C(=O)OCC(=O)NCc3ccco3)n2C)s1	0	0	0	0	0	0
O=[N+]([O-])c1ccc(C(=S)N2CCN(c3ccc(F)cc3)CC2)cc1	0	0	0	0	50µM	0
S=C(NCc1ccco1)Nc1ccc(Br)cn1	0	0	0	0	?	0
Cc1ccc(-c2csc3nc4cc(C(N)=O)ccc4c(=O)n23)cc1	0	0	0	0	18µM	0
COc1cccc(NC(=S)NC(=O)/C=C/c2ccco2)c1	0	0	0	0	0	0
CCOC(=O)Cn1c(=NC(=O)C2COc3ccccc3O2)sc2cc(S(N)(=O)=O)ccc21 (stereo not given)	0	0	0	0	0	0
Cc1ccccc1-c1cc2nc(Nc3ccc(F)cc3)n(C)c(=O)c2s1	-	0	0	-	?	-
CCN(CC)CCCn1c(-c2ccc(COc3cc(C)ccc3Cl)cc2)n[nH]c1=S	-	-	-	-	35µM	-
COCc1ccc(-c2c(-c3ccc(OC)cc3)oc(=O)c3cc(OC)c(OC)cc23)cc1	0	0	0	0	0	-
COc1ccc(C(=O)N2CCC(c3nn(-c4ccc(Cl)cc4)c(=O)[nH]3)CC2)cc1	-	-	-	-	35µM	-
CCCC(=O)c1ccc(O)cc1	-	-	-	-	0	-
C=CCNC(=O)c1csc2nc(-c3cccc(C(F)(F)F)c3)cn12	-	-	-	-	0	-
Cc1ccc(CNC(=O)C2CCC(=O)N(Cc3ccc(Cl)cc3)C2)cc1F (stereo not given)	0	0	0	0	?	0
COC(=O)c1nc[nH]c1C(=O)OC	0	0	0	0	?	0
Cc1ccc(OCC(=O)Nc2ccncc2)cc1	0	0	0	0	0	0
SMILES	Giardia kill	PINK1 expr mod	PTHR1 agonist	ERG-DNA inh	ALOX12 inh	miR-21 act
COc1ccccc1CNC(=O)CCC[C@H]1NC[C@@H]2C[C@H]1CN(Cc1ccccc1)C2	-	-	-	-	10µM	-
O=C(NCC1CCN(C(=O)C(=O)c2cc3ccccc3o2)CC1)c1cccnc1	-	-	-	-	0	-
COc1ccc(-c2noc(Nc3cc(OC)cc(OC)c3)n2)cc1	-	-	-	-	18µM	-
Nc1scc2c(C(=O)N/N=C/c3ccc(Cl)cc3)nn(-c3ccccc3)c(=O)c12	0	0	0	0	6.3µM	0
COc1cccc(CNS(=O)(=O)c2cn(C)cn2)c1	0	0	0	0	0	0
COc1cccc(-c2nccc3c(=O)cc(N4CCOCC4)oc23)c1	-	-	-	-	45µM	-
COc1cccc(-c2cc3c(=O)n(CC(O)c4ccccc4)ccn3n2)c1 (stereo not given)	-	-	-	-	0	-
CC12CC3CC(C)(C1)CC(C(=O)NC(=S)N1CCCCC1)(C3)C2	0	0	0	-	25µM	0
Fc1ccc(Nc2nc(-c3ccccc3)no2)cc1	-	-	-	-	0	-
COc1ccc(-c2csc(NCCc3ccc(OC)c(OC)c3)n2)cc1	-	-	-	-	0	-
S=C(NCc1ccco1)Nc1ccc(Oc2ccccc2)cc1	0	0	0	0	45µM	0
Cc1cc(S(=O)(=O)Nc2cc3c(cc2NCc2ccccc2)n(C)c(=O)n3C)ccc1F	-	0	0	0	0	0
Cc1ccsc1C(=O)Nc1nc2ccccc2[nH]1	0	0	0	0	0	0
S=C(NCc1ccco1)Nc1ccc(Cl)c(Cl)c1	0	0	0	-	28µM	0
COc1ccc(C(=O)N2CCC3(CN[S+](=O)([O-])c4ccccc4N3)C2)cc1 (stereo not given)	-	-	-	-	0	-
COc1ccc(-n2c(COc3ccc(Cl)cc3Cl)n[nH]c2=S)cc1	-	0	0	-	?	-
O=C1CO[C@H]2CN(c3ncccn3)C[C@H]2N1CC1CCCCC1	-	-	-	-	28µM	-
CCCOC(=O)C(C)n1c(-c2ccccc2)nc2ccccc2c1=O (stereo not given)	0	8.9µM	0	0	0	0
COc1ccccc1CN1CCOc2ccc(C(C)(O)CN(C)C)cc2C1 (stereo not given)	-	0	-	-	0	-
C[S+](=O)([O-])c1cccc(-c2nccc3c(=O)cc(N4CCOCC4)oc23)c1	-	-	-	-	56µM	-
CC(=O)c1ccccc1NCC(=O)Nc1ccc(C)cc1	0	0	0	0	0	0
Cc1ccc(Cl)c(OCc2n[nH]c(=S)n2C)c1	-	-	-	-	32µM	-
CN1CCN(c2ncc3nc(-c4ccccc4)c(=O)n(Cc4ccc(F)cc4)c3n2)CC1	-	0	-	-	35µM	-
CCOC(=O)c1ccc(Cl)c(NC(=O)c2ccc(-c3ccccc3)cc2)c1	0	-	0	-	0	0
CCc1c(-c2ccc(Br)cc2)ncn1Cc1cccc(-c2ccccc2)c1	-	-	0	-	?	-
SMILES	Giardia kill	PINK1 expr mod	PTHR1 agonist	ERG-DNA inh	ALOX12 inh	miR-21 act
NC(=S)N/N=C/c1ccccc1OC(=O)/C=C/c1ccccc1	0	0	0	0	5.6µM	0
CCCN=C1N/C(=C\c2ccco2)C(=O)N1c1ccccc1	0	0	0	0	?	0
Fc1cccc(Nc2nc(-c3ccccc3)no2)c1	-	-	-	-	35µM	-
COc1ccccc1Cc1nc2ccccc2nc1SCC(=O)Nc1ccccc1C(F)(F)F	-	0	0	0	0	0
O=C(COC(=O)c1cc(-c2ccco2)nc2ccccc12)NCc1ccccc1	0	0	0	0	10µM	0
NC(=O)[C@@H]1CCCN1Cc1c(C(=O)N2CCN(C3CCCCC3)CC2)nc2ccccn12	0	0	0	0	0	0
